# Where “and” joins values, the source holds several entries; their conditions need not be identical. Identical values can stand only once. This is part of a sample that, as a whole, favours compounds with a hit. Of some 79,000 tested, about 15% had one in any assay. Some structures have more than one record in an assay (separate samples or runs), and their calls can disagree. Calls of active or inactive are those of the source. Rule as the data show it: active = growth inhibition above about 70%; inactive = the rest.
# Key:
# [1] = NCI Yeast Anticancer Drug Screen. Data for the rad52 strain (AID 147);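 also: 0% = growth of vehicle-treated control cultures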; conditions: S. cerevisiae rad52 mutant growth inhibition, stronger effect = higher value
# Outline: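 Here a repair-compromised yeast strain receives each compound; its growth is then quantified and normalised to vehicle-only controls.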
# [2] = NCI Yeast Anticancer Drug Screen. Data for the wt1 strain (AID 149);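 also: 0% = growth of vehicle-treated wt1 cultures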; conditions: S. cerevisiae wt1 strain (SPY 50644) growth inhibition, stronger effect = higher value
# Outline: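 Measured: growth of wt1 yeast under compound versus vehicle treatment, reported as inhibition.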
# [3] = NCI Yeast Anticancer Drug Screen. Data for the rad50EPP+ strain (AID 151);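 also: 0% = growth of vehicle-treated control cultures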; conditions: S. cerevisiae rad50 mutant strain, stronger effect = higher value
# Outline: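 Read-out is yeast growth inhibition relative to vehicle; cells used were the rad50EPP+ strain.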
# [4] = NCI Yeast Anticancer Drug Screen. Data for the mgt1 strain (AID 153); conditions: S. cerevisiae mgt1 mutant growth inhibition, stronger effect = higher value
# Outline: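 Measured: inhibition of mgt1 yeast growth by compound, normalized to vehicle-treated cultures.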
# [5] = NCI Yeast Anticancer Drug Screen. Data for the rad50 strain (AID 155);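 also: 0% = growth of vehicle-only cultures of the same strain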; conditions: S. cerevisiae rad50 strain growth inhibition, stronger effect = higher value
# Outline: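 Growth of the mutant yeast was measured after compound exposure and referenced to vehicle-treated cultures.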
# [6] = NCI Yeast Anticancer Drug Screen. Data for the mec2-1 strain (AID 157); conditions: S. cerevisiae mec2-1 strain, stronger effect = higher value
# Outline: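 Using mec2-1 yeast: add compound, measure growth, express inhibition versus vehicle-treated cultures.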
# [7] = NCI Yeast Anticancer Drug Screen. Data for the sgs1 mgt1 strain (AID 161);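 also: 0% = growth of cultures given vehicle only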; conditions: S. cerevisiae sgs1 mgt1 strain, stronger effect = higher value
# Outline: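 Percent growth inhibition was derived by comparing compound-exposed mutant yeast with vehicle-exposed cultures. The strain carries alterations in DNA damage repair.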
# [8] = NCI Yeast Anticancer Drug Screen. Data for the CLN2oe strain (AID 163);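 also: 0% = growth of vehicle-only control cultures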; conditions: S. cerevisiae CLN2oe strain, stronger effect = higher value
# Outline: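 Whole-cell yeast growth assay. A strain engineered for altered cell-cycle control received compound, and inhibition relative to vehicle-treated cultures was recorded.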
# [9] = NCI Yeast Anticancer Drug Screen. Data for the cln2 rad14 strain (AID 165);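 also: 0% = growth equal to vehicle treated cultures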; conditions: S. cerevisiae cln2 rad14 strain, at 50.0 µM, stronger effect = higher value
# Outline: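 Yeast strain cln2 rad14, bearing defects in cell cycle control and DNA repair, serves as the test system; values reflect growth inhibition compared with vehicle.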
# [10] = NCI Yeast Anticancer Drug Screen. Data for the bub3 strain (AID 167); conditions: S. cerevisiae bub3 mutant strain, stronger effect = higher value
# Outline: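 Whole-cell yeast assay. The mutant strain was incubated with compounds, and growth inhibition was determined by comparison with vehicle-treated cells.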
# [11] = NCI Yeast Anticancer Drug Screen. Data for the wt2 strain (AID 169);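 also: 0% = growth of vehicle-treated yeast cultures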; conditions: S. cerevisiae wt2 strain growth inhibition, stronger effect = higher value
# Outline: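 Treated yeast vs. vehicle-treated yeast: growth inhibition determined.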
# [12] = NCI Yeast Anticancer Drug Screen. Data for the mlh1 strain (AID 171);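 also: 0% = growth of vehicle-treated control cultures of the same strain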; conditions: S. cerevisiae mlh1 strain growth inhibition, stronger effect = higher value
# Outline: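 A yeast strain with a defined genetic lesion serves as the test organism. Cultures receive compound or vehicle, and growth is measured.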
# [13] = NCI Yeast Anticancer Drug Screen. Data for the sgs1 strain (AID 173);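 also: 0% = growth of vehicle-only control cultures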; conditions: S. cerevisiae sgs1 mutant, stronger effect = higher value
# Outline: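 A genetically defined yeast mutant is incubated with the test compound, and its growth is compared to that of the same strain given vehicle.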
# [14] = NCI Yeast Anticancer Drug Screen. Data for the mlh1 rad18 strain (AID 175); conditions: S. cerevisiae mlh1 rad18 strain growth inhibition, stronger effect = higher value
# Outline: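 Steps: expose repair-defective yeast to compound; measure growth; express inhibition against vehicle-treated controls.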
# [15] = NCI Yeast Anticancer Drug Screen. Data for the rad18 strain (AID 177); conditions: S. cerevisiae rad18 mutant growth inhibition, stronger effect = higher value
# Outline: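 Measured value is growth inhibition of a yeast strain bearing a DNA repair alteration, referenced to vehicle-treated cells.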
# [16] = at 5.0 µM (retest, dose inferred, filed as 0.5)
# [17] = at 50.0 µM (retest, dose inferred, filed as 5.0)
compound,measurement,setting,value
Oc1cccc2cccnc12,growth inhibition,[1]; at 1.2 µM,20% (inactive)
same,growth inhibition,[1]; at 3.7 µM,91% (active)
same,growth inhibition,[1]; at 11.0 µM,93% (active)
same,growth inhibition,[1]; at 33.0 µM,94% (active)
same,growth inhibition,[1]; at 100.0 µM,96% (active)
same,growth inhibition,[2]; at 1.2 µM,27% (inactive)
same,growth inhibition,[2]; at 3.7 µM,95% (active)
same,growth inhibition,[2]; at 11.0 µM,99% (active)
same,growth inhibition,[2]; at 33.0 µM,99% (active)
same,growth inhibition,[2]; at 100.0 µM,98% (active)
same,growth inhibition,[3]; at 1.2 µM,-11% (inactive)
same,growth inhibition,[3]; at 3.7 µM,93% (active)
same,growth inhibition,[3]; at 11.0 µM,94% (active)
same,growth inhibition,[3]; at 33.0 µM,94% (active)
same,growth inhibition,[3]; at 100.0 µM,95% (active)
same,growth inhibition,[4]; at 1.2 µM,4% (inactive)
same,growth inhibition,[4]; at 3.7 µM,91% (active)
same,growth inhibition,[4]; at 11.0 µM,96% (active)
same,growth inhibition,[4]; at 33.0 µM,98% (active)
same,growth inhibition,[4]; at 100.0 µM,97% (active)
same,growth inhibition,[5]; at 1.2 µM,18% (inactive)
same,growth inhibition,[5]; at 3.7 µM,85% (active)
same,growth inhibition,[5]; [16],78% (active) and 97% (active) and 96% (active)
same,growth inhibition,[5]; at 11.0 µM,97% (active)
same,growth inhibition,[5]; at 33.0 µM,97% (active)
same,growth inhibition,[5]; [17],99% (active)
same,growth inhibition,[5]; at 50.0 µM,99.1% (active) [middle of 4 runs]
same,growth inhibition,[5]; at 100.0 µM,96% (active)
same,growth inhibition,[6]; at 1.2 µM,6% (inactive)
same,growth inhibition,[6]; at 3.7 µM,85% (active)
same,growth inhibition,[6]; at 11.0 µM,97% (active)
same,growth inhibition,[6]; at 33.0 µM,99% (active)
same,growth inhibition,[6]; [17],99% (active) and 100% (active)
same,growth inhibition,[6]; at 50.0 µM,99.1% (active) [middle of 4 runs]
same,growth inhibition,[6]; at 100.0 µM,98% (active)
same,growth inhibition,[7]; [17],-41% (inactive) and 100% (active) and 99% (active)
same,growth inhibition,[7]; at 50.0 µM,95.5% (active) [middle of 5 runs]
same,growth inhibition,[8]; at 1.2 µM,-19% (inactive)
same,growth inhibition,[8]; at 3.7 µM,86% (active)
same,growth inhibition,[8]; at 11.0 µM,84% (active)
same,growth inhibition,[8]; at 33.0 µM,94% (active)
same,growth inhibition,[8]; at 100.0 µM,92% (active)
same,growth inhibition,[9],95.5% (active) [middle of 5 runs]
same,growth inhibition,[10]; at 1.2 µM,-2% (inactive)
same,growth inhibition,[10]; at 3.7 µM,63% (inactive)
same,growth inhibition,[10]; at 11.0 µM,97% (active)
same,growth inhibition,[10]; at 33.0 µM,98% (active)
same,growth inhibition,[10]; [17],-8% (inactive) and 100% (active) and 99% (active)
same,growth inhibition,[10]; at 50.0 µM,98.7% (active) [middle of 5 runs]
same,growth inhibition,[10]; at 100.0 µM,98% (active)
same,growth inhibition,[11]; at 1.2 µM,17% (inactive)
same,growth inhibition,[11]; at 3.7 µM,84% (active)
same,growth inhibition,[11]; at 11.0 µM,90% (active)
same,growth inhibition,[11]; at 33.0 µM,95% (active)
same,growth inhibition,[11]; at 100.0 µM,98% (active)
same,growth inhibition,[12]; at 1.2 µM,1% (inactive)
same,growth inhibition,[12]; at 3.7 µM,74% (active)
same,growth inhibition,[12]; at 11.0 µM,97% (active)
same,growth inhibition,[12]; at 33.0 µM,98% (active)
same,growth inhibition,[12]; at 100.0 µM,98% (active)
same,growth inhibition,[13]; at 1.2 µM,47% (inactive)
same,growth inhibition,[13]; at 3.7 µM,94% (active)
same,growth inhibition,[13]; at 11.0 µM,97% (active)
same,growth inhibition,[13]; at 33.0 µM,98% (active)
same,growth inhibition,[13]; at 100.0 µM,97% (active)
same,growth inhibition,[14]; [16],75% (active) [middle of 5 runs]
same,growth inhibition,[14]; [17],99% (active) and 96% (active)
same,growth inhibition,[14]; at 50.0 µM,98.2% (active) [middle of 4 runs]
same,growth inhibition,[15]; at 1.2 µM,30% (inactive)
same,growth inhibition,[15]; at 3.7 µM,95% (active)
same,growth inhibition,[15]; at 11.0 µM,97% (active)
same,growth inhibition,[15]; at 33.0 µM,97% (active)
same,growth inhibition,[15]; at 100.0 µM,97% (active)

# — PubChem BioAssay (NCI)
